# Results from PubChem BioAssay (Tox21).
# A number with no mark means an inactive call. Records with an inconclusive call do not appear. A call without a number means that no potency is given here. Activity calls are given as the source filed them. Unless noted, the call rests on the fitted dose curve; in most records, active means well fitted curve in the direction sought with a large enough effect in the repeat runs; inconclusive means weak or mixed curves; inactive means no such curve, though single readings can be large; an effect the other way counts as inactive or inconclusive.
# Key:
# [1] = qHTS assay for small molecule agonists of the p53 signaling pathway (AID 651631; calls by dose curve; further: nearly all actives have a fitted effect of over 15% in size; further: potency means the concentration at half of the fitted maximal effect)
# Summary of the method: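 HCT-116 cells carrying a stable p53 response element–beta-lactamase reporter were plated, rested 5 h at 37 °C, then exposed to compound in DMSO for 16 h at 37 °C; reporter activity was read as FRET substrate fluorescence after 2 h at room temperature.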
# [2] = qHTS assay for small molecules that induce genotoxicity in human embryonic kidney cells expressing luciferase-tagged ATAD5 (AID 651632); further: nearly all actives have a fitted effect of over 15% in size
# Summary of the method: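 Luminescent reporter readout, HEK293T ATAD5-luc line: 16 hr drug exposure (37C, 5% CO2) followed by Amplite, 30 min RT.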
# [3] = qHTS assay for small molecules that induce genotoxicity in human embryonic kidney cells expressing luciferase-tagged ATAD5 - cell viability (AID 651634; calls by dose curve; further: nearly all actives have a fitted effect of over 25% in size)
# Summary of the method: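 Viability read: CellTiter-Fluor fluorescence, 30 min at 37C. Cells: HEK293T, luciferase-tagged ATAD5. Exposure: 15.5 hr, 37C, 5% CO2, compound or DMSO vehicle.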
# [4] = qHTS assay for small molecule disruptors of the mitochondrial membrane potential - cell viability (AID 720634; calls by dose curve;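 further: human HepG2 liver cancer cells; series mostly up to about 83 µM; nearly all actives have a fitted effect of over 20% in size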)
# Summary of the method: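 HepG2, 1 hr compound, 37 C. ATP luminescence via CellTiter-Glo, 30 min RT, same well as m-MPI.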
# [5] = qHTS assay to test for compound auto fluorescence at 590 nm (red) in HepG2 cells (AID 720674)
# Summary of the method: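 HepG2 cells, 2,000 per well in MEM with 10% FBS, attached overnight at 37 C, then got 23 nL compound or DMSO. After 1 hr at 37 C, 5% CO2, red fluorescence was read at 540/590 nm against Rose Bengal sodium as reference.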
# [6] = qHTS assay to test for compound auto fluorescence at 535 nm (green) in HepG2 cells (AID 720675)
# [7] = qHTS assay to test for compound auto fluorescence at 460 nm (blue) in HEK293 cells (AID 720678)
# Summary of the method: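 Intrinsic compound fluorescence is recorded in live HEK293 cultures after overnight incubation at 37C, 5% CO2, using excitation 405 nm and emission 460 nm. Values are referenced to triamterene.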
# [8] = qHTS assay to test for compound auto fluorescence at 590 nm (red) in HEK293 cells (AID 720679)
# Summary of the method: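 Red autofluorescence, HEK293 cells: 2,000 cells/well; attach 4-5 hr 37C; add 23 nL cpd or DMSO; incubate o/n 37C 5% CO2; read Ex540/Em590; Rose Bengal sodium reference.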
# [9] = qHTS assay to test for compound auto fluorescence at 535 nm (green) in HEK293 cells (AID 720680)
# [10] = qHTS assay to test for compound auto fluorescence at 460 nm (blue) in HEK293 cell free culture (AID 720681)
# Summary of the method: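 Compounds were added to cell-free DMEM with 10% FBS and fluorescence read directly. The blue channel used 405 nm excitation and 460 nm emission, with triamterene as the reference fluorophore.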
# [11] = qHTS assay to test for compound auto fluorescence at 535 nm (green) in HEK293 cell free culture (AID 720682)
# Summary of the method: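 Read-out: 485/535 nm fluorescence intensity, calibrated against fluorescein. Medium only (DMEM + 10% FBS, no cells); test compound or DMSO vehicle added by pintool before plate reading.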
# [12] = qHTS assay to test for compound auto fluorescence at 590 nm (red) in HEK293 cell free culture (AID 720683)
# Summary of the method: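 Cell-free wells of DMEM with 10% FBS received compound, and intrinsic fluorescence was read at excitation/emission 540/590 nm. Values expressed as equivalence to Rose Bengal sodium.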
# [13] = qHTS assay to test for compound auto fluorescence at 590 nm (red) in HepG2 cell free culture (AID 720684)
# Summary of the method: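 Compounds are added to culture medium (MEM, 10% FBS) lacking cells, then fluorescence is read at excitation 540 nm, emission 590 nm, with Rose Bengal sodium as the equivalency standard.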
# [14] = qHTS assay to test for compound auto fluorescence at 460 nm (blue) in HepG2 cell free culture (AID 720685)
# Summary of the method: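 Compound (23 nL) or DMSO pinned into cell-free MEM with 10% FBS; blue fluorescence read at 405/460 nm excitation/emission, expressed as auto-fluorescence equivalency to triamterene.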
# [15] = qHTS assay to test for compound auto fluorescence at 535 nm (green) in HepG2 cell free culture (AID 720686)
# [16] = qHTS assay to test for compound auto fluorescence at 460 nm (blue) in HepG2 cells (AID 720687)
# Summary of the method: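 HepG2 cells in MEM with 10% FBS, attached overnight at 37 C, were exposed to compound or DMSO for 1 hr at 37 C, 5% CO2. Blue fluorescence was read at 405/460 nm, with triamterene as reference fluorophore.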
# [17] = biological target: Glucocorticoid receptor (Homo sapiens) (UniProt P04150); experiment: qHTS assay to identify small molecule agonists of the glucocorticoid receptor (GR) signaling pathway (AID 720691; active means well fitted activation curve with a large enough effect in the signal ratio in the repeat runs, not every such curve was filed as active; the % refers to the signal ratio)
# Summary of the method: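 qHTS in GR-bla HeLa cells: 4 h settling at 37 C/5% CO2, 18 h compound incubation at 37 C, 2 h LiveBLAzer B/G FRET substrate at room temperature, fluorescence intensity measured.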
# [18] = qHTS assay for small molecule agonists of the p53 signaling pathway - cell viability (AID 651633; calls by dose curve; further: series mostly up to about 83 µM; nearly all actives have a fitted effect of over 30% in size)
# Summary of the method: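 p53RE-bla cells were treated with compound for 16 hours at 37 C. Cytotoxicity was then measured as CellTiter-Glo luminescence after 30 min at room temperature.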
# [19] = biological target: Glucocorticoid receptor (Homo sapiens) (UniProt P04150); experiment: qHTS assay to identify small molecule antagonists of the glucocorticoid receptor (GR) signaling pathway (AID 720692; active means well fitted inhibition curve with a large enough effect in the signal ratio in the repeat runs, not every such curve was filed as active; the % refers to the signal ratio)
# Summary of the method: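 Inhibition of glucocorticoid signalling is measured in HeLa cells with a GRE-controlled beta-lactamase reporter; cells are co-treated with compound and 5 nM dexamethasone (final) for 18 h before FRET substrate readout.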
# [20] = qHTS assay for small molecule disruptors of the mitochondrial membrane potential (AID 720635); further: potency means the concentration at half of the fitted maximal effect
# Summary of the method: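 HepG2 cells exposed to compound 1 hr at 37C, then Mito-MPS dye 30 min. Ratio read of aggregate (540/590 nm) versus monomer (490/535 nm) fluorescence.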
# Chain of Glucocorticoid receptor (Homo sapiens) (P04150 whole entry, looked up): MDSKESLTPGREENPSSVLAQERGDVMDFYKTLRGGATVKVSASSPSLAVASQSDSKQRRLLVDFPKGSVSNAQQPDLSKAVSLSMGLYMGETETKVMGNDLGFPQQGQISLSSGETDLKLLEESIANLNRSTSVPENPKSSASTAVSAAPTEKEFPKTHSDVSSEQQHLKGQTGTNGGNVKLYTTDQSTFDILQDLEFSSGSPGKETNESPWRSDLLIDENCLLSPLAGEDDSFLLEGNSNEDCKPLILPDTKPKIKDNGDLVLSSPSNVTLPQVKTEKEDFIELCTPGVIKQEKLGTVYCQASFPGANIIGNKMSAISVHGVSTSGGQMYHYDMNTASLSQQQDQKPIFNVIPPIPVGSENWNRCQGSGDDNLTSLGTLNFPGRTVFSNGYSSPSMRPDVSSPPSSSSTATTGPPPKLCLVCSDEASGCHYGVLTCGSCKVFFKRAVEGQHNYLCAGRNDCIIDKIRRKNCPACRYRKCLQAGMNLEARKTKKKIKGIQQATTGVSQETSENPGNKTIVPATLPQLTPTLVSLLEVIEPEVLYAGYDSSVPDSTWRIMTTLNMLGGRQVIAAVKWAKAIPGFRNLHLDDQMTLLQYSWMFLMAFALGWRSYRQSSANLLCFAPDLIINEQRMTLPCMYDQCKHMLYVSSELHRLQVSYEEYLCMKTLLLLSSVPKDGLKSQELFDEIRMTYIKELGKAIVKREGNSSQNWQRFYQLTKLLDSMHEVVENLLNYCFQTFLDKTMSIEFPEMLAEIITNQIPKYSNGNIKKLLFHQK
smiles,measurement,setting,value
Nc1ccn([C@@H]2O[C@H](CO)[C@@H](O)C2(F)F)c(=O)n1,Potency,[1],0.106 µM (active)
same,Potency,[2],inactive
same,Potency,[3],inactive
same,outcome,[4],inactive
same,outcome,[5],inactive
same,outcome,[6],inactive
same,outcome,[7],inactive
same,outcome,[8],inactive
same,outcome,[9],inactive
same,outcome,[10],inactive
same,outcome,[11],inactive
same,outcome,[12],inactive
same,outcome,[13],inactive
same,outcome,[14],inactive
same,outcome,[15],inactive
same,outcome,[16],inactive
same,Potency,[17],inactive
C=C[Si](OC(C)=O)(OC(C)=O)OC(C)=O,Potency,[1],inactive
same,Potency,[2],inactive
same,Potency,[18],inactive
same,outcome,[4],inactive
same,outcome,[5],inactive
same,outcome,[6],inactive
same,outcome,[7],inactive
same,outcome,[8],inactive
same,outcome,[9],inactive
same,outcome,[10],inactive
same,outcome,[11],inactive
same,outcome,[12],inactive
same,outcome,[13],inactive
same,outcome,[14],inactive
same,outcome,[15],inactive
same,outcome,[16],inactive
same,Potency,[17],inactive
Cc1cc(C)c(N=Nc2c(O)c(S(=O)(=O)O)cc3cc(S(=O)(=O)O)ccc23)cc1C,activation,[1],-4.32% [at 8.3 µM]
same,activation,[2],1.99% [at 8.08 µM]
same,"activity change, negative = cytotoxicity",[18],11.3% [at 8.08 µM]
same,"activity change, negative = cytotoxicity",[4],-3.07% [at 8.08 µM]
same,"fluorescence, relative to Rose Bengal",[5],0.0524% [at 9.17 µM]
same,"fluorescence, % of fluorescein control",[6],-0.0414% [at 9.17 µM]
same,"fluorescence, % of triamterene",[7],-0.0938% [at 9.17 µM]
same,"fluorescence, % of fluorescent control",[8],-0.166% [at 9.17 µM]
same,"fluorescence, % of fluorescein",[9],-0.0092% [at 9.17 µM]
same,activity change,[11],0.0216% [at 9.17 µM]
same,"fluorescence, % of fluorescent control",[12],0.0378% [at 9.17 µM]
same,"fluorescence, % of fluorescent control",[14],-0.11% [at 9.17 µM]
same,"fluorescence, % of fluorescent control",[16],-0.0207% [at 9.17 µM]
same,activation,[17],-1.47% [at 6.9 µM]
same,"activity change, negative = inhibition",[19],0.597% [at 7.04 µM]
CC(=O)Nc1ccc(OCC(O)CNC(C)C)cc1 (stereo not given),Potency,[1],inactive
same,Potency,[2],inactive
same,Potency,[18],inactive
same,outcome,[4],inactive
same,outcome,[5],inactive
same,outcome,[6],inactive
same,outcome,[7],inactive
same,outcome,[8],inactive
same,outcome,[9],inactive
same,outcome,[10],inactive
same,outcome,[11],inactive
same,outcome,[12],inactive
same,outcome,[13],inactive
same,outcome,[14],inactive
same,outcome,[15],inactive
same,outcome,[16],inactive
same,Potency,[17],inactive
same,Potency,[19],inactive
Cc1ccc(C(=O)c2ccc(CC(=O)O)n2C)cc1,Potency,[1],inactive
same,Potency,[2],inactive
same,Potency,[18],inactive
same,outcome,[4],inactive
same,"fluorescence, relative to Rose Bengal",[5],0.352% [at 18.6 µM]
same,"fluorescence, % of fluorescein control",[6],0.0458% [at 18.6 µM]
same,"fluorescence, % of triamterene",[7],-0.184% [at 18.6 µM]
same,"fluorescence, % of fluorescent control",[8],0.256% [at 18.6 µM]
same,"fluorescence, % of fluorescent control",[10],0.0612% [at 18.6 µM]
same,activity change,[11],-0.0078% [at 18.6 µM]
same,"fluorescence, % of fluorescent control",[12],0.0035% [at 18.6 µM]
same,"fluorescence, % of Rose Bengal",[13],0.0726% [at 18.6 µM]
same,"fluorescence, % of fluorescent control",[14],-0.117% [at 18.6 µM]
same,"fluorescence, % of fluorescein control",[15],-0.0798% [at 18.6 µM]
same,"fluorescence, % of fluorescent control",[16],-0.0013% [at 18.6 µM]
CC(C)(C)OC(=O)c1cccc(N)c1,Potency,[1],inactive
same,Potency,[2],inactive
same,Potency,[18],inactive
same,outcome,[4],inactive
same,outcome,[5],inactive
same,outcome,[6],inactive
same,outcome,[7],inactive
same,outcome,[8],inactive
same,outcome,[10],inactive
same,outcome,[11],inactive
same,outcome,[12],inactive
same,outcome,[14],inactive
same,outcome,[15],inactive
same,outcome,[16],inactive
same,Potency,[17],inactive
same,Potency,[19],inactive
c1ccc2sc(SN3CCOCC3)nc2c1,Potency,[1],inactive
same,Potency,[2],inactive
same,Potency,[18],inactive
same,outcome,[4],inactive
same,outcome,[5],inactive
same,outcome,[6],inactive
same,outcome,[7],inactive
same,outcome,[8],inactive
same,outcome,[9],inactive
same,outcome,[10],inactive
same,outcome,[11],inactive
same,outcome,[12],inactive
same,outcome,[13],inactive
same,outcome,[14],inactive
same,outcome,[15],inactive
same,outcome,[16],inactive
same,Potency,[17],inactive
same,Potency,[19],inactive
CCC(C)(CN(C)C)OC(=O)c1ccccc1 (stereo not given),Potency,[1],inactive
same,Potency,[18],inactive
same,Potency,[3],inactive
same,outcome,[4],inactive
same,Potency,[20],inactive
same,"fluorescence, relative to Rose Bengal",[5],-0.657% [at 18.6 µM]
same,"fluorescence, % of fluorescein control",[6],-0.164% [at 18.6 µM]
same,"fluorescence, % of triamterene",[7],0.148% [at 18.6 µM]
same,"fluorescence, % of fluorescent control",[8],0.273% [at 18.6 µM]
same,"fluorescence, % of fluorescein",[9],-0.0159% [at 18.6 µM]
same,"fluorescence, % of fluorescent control",[10],-0.0658% [at 18.6 µM]
same,activity change,[11],-0.158% [at 18.6 µM]
same,"fluorescence, % of fluorescent control",[12],-0.827% [at 18.6 µM]
same,"fluorescence, % of Rose Bengal",[13],-0.0837% [at 18.6 µM]
same,"fluorescence, % of fluorescent control",[14],0.131% [at 18.6 µM]
same,"fluorescence, % of fluorescein control",[15],0.0276% [at 18.6 µM]
same,"fluorescence, % of fluorescent control",[16],-0.0227% [at 18.6 µM]
same,Potency,[17],inactive
same,Potency,[19],inactive
CC(C)COC(=O)c1ccc(N)cc1,Potency,[1],inactive
same,Potency,[18],inactive
same,Potency,[3],inactive
same,outcome,[4],inactive
same,outcome,[5],inactive
same,outcome,[6],inactive
same,outcome,[8],inactive
same,outcome,[9],inactive
same,outcome,[10],inactive
same,outcome,[11],inactive
same,outcome,[12],inactive
same,outcome,[13],inactive
same,outcome,[14],inactive
same,outcome,[15],inactive
same,outcome,[16],inactive
same,Potency,[17],inactive
same,Potency,[19],inactive
O=C1NC(=O)C2CC=CCC12 (stereo not given),Potency,[1],inactive
same,Potency,[18],inactive
same,Potency,[3],inactive
same,outcome,[4],inactive
same,outcome,[5],inactive
same,outcome,[6],inactive
same,outcome,[7],inactive
same,outcome,[8],inactive
same,outcome,[9],inactive
same,outcome,[10],inactive
same,outcome,[12],inactive
same,outcome,[13],inactive
same,outcome,[14],inactive
same,outcome,[15],inactive
same,outcome,[16],inactive
same,Potency,[17],inactive
same,Potency,[19],inactive
COc1cc2c(cc1OC)-c1cc3ccc(OC)c(OC)c3c[n+]1CC2,Potency,[1],inactive
same,Potency,[2],inactive
same,Potency,[18],inactive
same,outcome,[4],inactive
same,Potency,[20],17.4 µM (active)
same,outcome,[5],inactive
same,outcome,[8],inactive
same,outcome,[9],inactive
same,outcome,[11],inactive
same,outcome,[12],inactive
same,outcome,[13],inactive
same,outcome,[14],inactive
same,outcome,[15],inactive
same,outcome,[16],inactive
same,Potency,[17],inactive
same,Potency,[19],inactive
